Assay [1] addresses Metallo-beta-lactamase type 2 (Klebsiella pneumoniae) (UniProt C7C422). The experiment in a line: qHTS to identify inhibitors of the New Delhi Metallo-beta-lactamase (NDM): assay validation screen against the NCATS LOPAC Collection (AID 1794843). Note: potency is the fitted concentration of half-maximal effect. The method in brief:
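Enzyme 2 nM final, 50 mM HEPES pH 7.0, 1 uM ZnSO4, 0.01% Tween20; cpds in DMSO, preincub w/ enzyme; + nitrocefin (50 uM stock); A485 at plateau; no-enzyme column as blank.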

Assay [2] addresses Glutathione peroxidase 1 (Homo sapiens) (UniProt P07203). The experiment in a line: Primary qHTS Assay for Inhibitors of Recombinant Selenoprotein Glutathione Peroxidase 1 (GPX1) (AID 1845191). Note: nearly all actives have a fitted effect of over 65% in size. Note: potency is the fitted concentration of half-maximal effect. In a few lines:
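GR-coupled assay: compounds preincubated 30 min at room temperature with GPX1, then reaction started with CHP; final 10 nM GPX1, 1 mM GSH, 0.5 mM CHP, 0.5 mM NADPH, 100 nM GR, 0.01% BSA, pH 7.5 Tris buffer. NADPH fluorescence (340/450 nm) read at 0 and 15 min.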

Assay [3] concerns the target Phospholipid hydroperoxide glutathione peroxidase GPX4 (Homo sapiens) (UniProt P36969). The experiment in a line: Primary qHTS Assay for Inhibitors of Recombinant Selenoprotein Glutathione Peroxidase 4 (GPX4) (AID 1845192). Note: nearly all actives have a fitted effect of over 65% in size. The method in brief: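 GR-coupled assay: recombinant GPX4 preincubated 30 min with compound at room temperature; final 200 nM GPX4, 1 mM GSH, 0.5 mM cumene hydroperoxide, 0.5 mM NADPH, 100 nM GR, 0.01% BSA, pH 7.5 Tris. NADPH fluorescence (340/450 nm) read at 0 and 15 min.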
On the technique in general: qHTS replaces the single test concentration by a dilution series.

Molecules are shown by their SMILES. Records with an inconclusive call do not appear. Calls of active or inactive are those of the source. Calls come from the whole dose curve; as a rule, active = well fitted curve in the direction sought with a large enough effect; inconclusive = small, poorly fitted or top-dose-only effect, or another doubt; inactive = no such curve, though single readings can be large; an effect the other way counts as inactive or inconclusive.

Chain of Glutathione peroxidase 1 (Homo sapiens) (P07203 whole entry, looked up): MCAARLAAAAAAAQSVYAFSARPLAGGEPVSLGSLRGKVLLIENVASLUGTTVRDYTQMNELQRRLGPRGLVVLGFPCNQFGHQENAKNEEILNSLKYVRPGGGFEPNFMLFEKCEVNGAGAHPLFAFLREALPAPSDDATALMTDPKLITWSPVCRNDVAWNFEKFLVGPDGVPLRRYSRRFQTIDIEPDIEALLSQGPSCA
Chain of Phospholipid hydroperoxide glutathione peroxidase GPX4 (Homo sapiens) (P36969 whole entry, looked up): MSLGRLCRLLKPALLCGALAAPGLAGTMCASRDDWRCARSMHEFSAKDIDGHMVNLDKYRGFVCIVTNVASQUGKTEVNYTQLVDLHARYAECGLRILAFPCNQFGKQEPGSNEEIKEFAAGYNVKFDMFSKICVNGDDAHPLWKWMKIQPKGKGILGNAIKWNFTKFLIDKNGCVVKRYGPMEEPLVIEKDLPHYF
Chain of Metallo-beta-lactamase type 2 (Klebsiella pneumoniae) (C7C422 whole entry, looked up): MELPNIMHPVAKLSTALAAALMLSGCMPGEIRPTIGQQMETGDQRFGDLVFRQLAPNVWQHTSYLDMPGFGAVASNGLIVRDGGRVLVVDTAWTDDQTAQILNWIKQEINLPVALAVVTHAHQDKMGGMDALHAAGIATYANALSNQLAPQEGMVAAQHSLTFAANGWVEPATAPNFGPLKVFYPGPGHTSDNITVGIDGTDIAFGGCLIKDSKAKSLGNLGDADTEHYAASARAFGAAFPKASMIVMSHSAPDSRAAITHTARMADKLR

Consider `CC12NC(Cc3ccccc31)c1ccccc12` (stereo not given), for which the Potency entry in assay [1], in assay [2] and in assay [3] was “inactive” each time.
As for `CCCN(CCC)[C@H]1CCc2c(F)ccc(O)c2C1`, the Potency result in assay [1], in assay [2] and in assay [3] was “inactive” throughout.
Take `CN(N=O)c1ccc(O)c(O)c1`: the Potency in assay [1] was 12.6 µM (active). Also, the Potency result in assay [2] and in assay [3] was “inactive” in each case.
For `O=c1ccc2[nH]cc(C3=CCNCC3)c2[nH]1`, the Potency result in assay [1], in assay [2] and in assay [3] was “inactive” throughout.
For the compound `C[N+](C)(C)CCOC(=O)CBr`, the Potency result in assay [1], in assay [2] and in assay [3] was “inactive” in each case.
For `C=CCN1C[C@@H](C)N([C@H](c2ccc(C(=O)N(CC)CC)cc2)c2cccc(OC)c2)C[C@@H]1C`, the Potency entry in assay [1], in assay [2] and in assay [3] was “inactive” in each case.
Consider `COc1ccc(OC)c(C(O)C(C)N)c1` (stereo not given), for which the Potency result in assay [1], in assay [2] and in assay [3] was “inactive” each time.
Turning to `COC(=O)N1CCN(C(=O)Cc2ccc(Cl)c(Cl)c2)C(CN2CCCC2)C1` (stereo not given), the Potency entry in assay [1], in assay [2] and in assay [3] was “inactive” throughout.
Turning to `COc1ccc2[nH]c3c(c2c1)CCNC3`, the Potency entry in assay [1], in assay [2] and in assay [3] was “inactive” throughout.
Consider `CC1(C(=O)O)C2CCC(O2)C1(C)C(=O)O` (stereo not given), for which the Potency entry in assay [1], in assay [2] and in assay [3] was “inactive” each time.
Turning to `NNC(=O)c1ccc(O)cc1`, the Potency entry in assay [1], in assay [2] and in assay [3] was “inactive” each time.
Consider `C[C@H]1C2Cc3ccc(O)cc3[C@@]1(C)CCN2CC1CC1`, for which the Potency entry in assay [1], in assay [2] and in assay [3] was “inactive” in each case.
Consider `OCc1cnc[nH]1`, for which the Potency entry in assay [1], in assay [2] and in assay [3] was “inactive” each time.
In the case of `NC(N)=NOCC[C@H](N)C(=O)O`, the Potency entry in assay [1], in assay [2] and in assay [3] was “inactive” each time.
Turning to `CCCN(CCC)C1CCc2cccc(O)c2C1` (stereo not given), the Potency entry in assay [1], in assay [2] and in assay [3] was “inactive” each time.
In the case of `OC1CCCCC1N1CCC(c2ccccc2)CC1` (stereo not given), the Potency entry in assay [1], in assay [2] and in assay [3] was “inactive” throughout.
As to `NC(N)=Nc1ccc2[nH]c3c(c2c1)C[C@@]1(O)[C@H]2Cc4ccc(O)c5c4[C@@]1(CCN2CC1CC1)[C@H]3O5`, the Potency result in assay [1], in assay [2] and in assay [3] was “inactive” in each case.
`CCCN1CC[C@@H]2c3cc(O)ccc3CC[C@@H]21`: the Potency entry in assay [1], in assay [2] and in assay [3] was “inactive” throughout.
For `CN(C(=O)Cc1ccc(Cl)c(Cl)c1)C(CN1CCCC1)c1cccc(OCC(=O)O)c1` (stereo not given), the Potency entry in assay [1], in assay [2] and in assay [3] was “inactive” each time.
In the case of `C[N+](C)(C)CC#CCOC(=O)Nc1cccc(Cl)c1`, the Potency result in assay [1], in assay [2] and in assay [3] was “inactive” each time.
`CC(Cc1ccc(OCC(=O)O)cc1)NCC(O)c1cccc(Cl)c1` (stereo not given): the Potency entry in assay [1], in assay [2] and in assay [3] was “inactive” throughout.
Take `CC(C)NP(=O)(NC(C)C)OP(=O)(NC(C)C)NC(C)C`: the Potency result in assay [1], in assay [2] and in assay [3] was “inactive” each time.
In the case of `O=S1(=O)N(CCN2CC=C(c3c[nH]c4cc(F)ccc34)CC2)c2cccc3c2N1CCC3`, the Potency entry in assay [1], in assay [2] and in assay [3] was “inactive” in each case.
With `CCCN1CCc2cc(O)cc3c2[C@H]1Cc1ccc(O)c(O)c1-3`, the Potency result in assay [1], in assay [2] and in assay [3] was “inactive” each time.
On to `CCCN1CCc2cccc3c2[C@H]1Cc1ccc(O)c(O)c1-3`, for which the Potency result in assay [1], in assay [2] and in assay [3] was “inactive” each time.
Regarding `CCS(=O)(=O)Nc1cccc(C(=C2CCCCC2)c2cnc[nH]2)c1`, the Potency result in assay [1], in assay [2] and in assay [3] was “inactive” throughout.
For `[Cl-].[Cl][Pt].[NH2-].[NH2-].c1ccncc1`, the Potency in assay [1] was 3.98 µM (active). Moreover, in assay [2], the Potency result was “inactive”.
As to `NC(=O)CI`, the Potency entry in assay [1], in assay [2] and in assay [3] was “inactive” throughout.
With `C[C@H](Cc1ccc2c(c1)OC(C(=O)O)(C(=O)O)O2)NC[C@H](O)c1cccc(Cl)c1`, the Potency entry in assay [1], in assay [2] and in assay [3] was “inactive” in each case.
Take `CN(N=O)c1cc(O)ccc1O`: the Potency entry in assay [1], in assay [2] and in assay [3] was “inactive” each time.
As for `N#C/C(=C/c1ccc(O)c(O)c1)C(N)=S`, the Potency entry in assay [1] and in assay [3] was “inactive” each time. In assay [2], the Potency is 14.3 µM (active).
`C[N+](C)(C)CC#CCN1CCCC1=O`: the Potency result in assay [1], in assay [2] and in assay [3] was “inactive” each time.
As to `C[N+]1(C)CCN(c2ccccc2)CC1`, the Potency entry in assay [1], in assay [2] and in assay [3] was “inactive” throughout.
For `CC(N)c1cccc(Cl)c1Cl` (stereo not given), the Potency result in assay [1], in assay [2] and in assay [3] was “inactive” throughout.
`C=CCN1CCC23c4c5ccc(O)c4O[C@H]2C(=O)CC[C@@]3(O)C1C5` (stereo not given in full): the Potency entry in assay [1], in assay [2] and in assay [3] was “inactive” throughout.
For `c1ccc2c(c1)[I+]c1ccccc1-2`, the Potency result in assay [1], in assay [2] and in assay [3] was “inactive” in each case.
With `O=[N+]([O-])c1cc(O)c(O)c([N+](=O)[O-])c1`, the Potency entry in assay [1], in assay [2] and in assay [3] was “inactive” in each case.
For `CCCN(CCC)[C@@H]1CCc2cccc(O)c2C1`, the Potency entry in assay [1], in assay [2] and in assay [3] was “inactive” throughout.
In the case of `N[C@@]1(C(=O)O)CC[C@@H](C(=O)O)C1`, the Potency result in assay [1], in assay [2] and in assay [3] was “inactive” in each case.
On to `Cc1[nH]c2ccc(O)cc2c1CCN`, for which the Potency entry in assay [1], in assay [2] and in assay [3] was “inactive” throughout.
In the case of `Clc1cc(I)cc(Cl)c1NC1=NCCN1`, the Potency result in assay [1], in assay [2] and in assay [3] was “inactive” throughout.
For the compound `CC(C)(O)[C@@H]1C2OC(=O)[C@@H]1[C@]1(O)C[C@H]3O[C@]34C(=O)O[C@H]2[C@]14C` (tested in a mixture with another compound), the Potency result in assay [1], in assay [2] and in assay [3] was “inactive” throughout.

(Values after PubChem BioAssay (NCATS).)
